Reference: PubChem BioAssay (NCATS)
A number with no mark means an inactive call. The source made the active and inactive calls. Calls come from the whole dose curve; as a rule, active = well fitted curve in the direction sought with a large enough effect; inconclusive = small, poorly fitted or top-dose-only effect, or another doubt; inactive = no such curve, though single readings can be large; an effect the other way counts as inactive or inconclusive.

Experiment: qHTS for inhibitors of adenylyl cyclases using a fission yeast platform: a pilot screen against the NCATS LOPAC library (AID 1347410);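 note: plate controls were DMSO vehicle for no effect and DPI positive control for full effect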
Conditions: S. pombe CHP2027, fbp1-GFP fluorescence, 18 h, yeast expressing mammalian AC9 and human GNAS; series mostly up to 57.5 µM; activity, positive = inhibition (GFP gain): at the top concentration
In short: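 Growth medium went into the plates first, then compounds were pinned (final up to 57 µM), then CHP2027 yeast were added. Plates were incubated overnight (18 h) at 30C in the dark, and GFP was measured by laser scanning cytometry.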

SMILES	activity, positive = inhibition (GFP gain) [%]
OC[C@H]1O[C@@H](n2cnc3cncnc32)[C@H](O)[C@@H]1O	1.63
O=c1cc(-c2ccccc2F)[nH]c2cc3c(cc12)OCO3	-0.438
O=C(O)Cc1ccc(O)c(O)c1	-0.438
Oc1cc2c(cc1O)C(c1ccccc1)CNCC2 (stereo not drawn)	-0.438
COC(=O)C(C)(N)Cc1ccc(O)cc1 (stereo not drawn)	-0.438
CC#CCOC(=O)c1c(C)nc2sc3c(c2c1N)CCC(O)C3 (stereo not drawn)	-0.438
CCCCCCC/C=C\CCCCCCCCC(=O)O	-0.438
C=CC[C@H](N)C(=O)O	-0.438
O=C1Nc2ccc(I)cc2/C1=C/c1cc(Br)c(O)c(Br)c1	-0.438
CN(C)CCCc1cc(C(=O)Nc2ccc(-c3ccncc3)cc2)ccc1O	0.703
COc1ccc(C(=O)NCc2cccnc2)cc1C(=O)NCc1cccnc1	0.0905
O=c1cc(-c2ccccc2)[nH]c2nc(Cl)ccc12	-0.438
N#C/C(=C\c1ccc(O)c(O)c1)C(=O)NCCCNC(=O)/C(C#N)=C/c1ccc(O)c(O)c1	0.0951
CCCCCCCC/C=C\CCCCCCCC(=O)NCCc1ccc(O)c(O)c1	-0.438
N#Cc1cc([N+](=O)[O-])c2sc(C(N)=O)[n+]([O-])c2c1	-0.438
CC(/C=C/c1cccc(Oc2ccc(F)cc2)c1)N(O)C(N)=O (stereo not drawn)	1.72
CCCCOC(=O)NS(=O)(=O)c1sc(CC(C)C)cc1-c1ccc(Cn2c(CC)nc3c(C)cc(C)nc32)cc1	0.128
N[C@@H](CS(=O)O)C(=O)O	-0.438
O=C(N[C@@H](Cc1ccccc1)C(=O)CCl)OCc1ccccc1	-0.438
CCCn1c(=O)c2[nH]c(-c3ccc(S(=O)(=O)O)cc3)nc2n(CCC)c1=O	-0.438

Experiment: Validation qHTS assay for inhibitors of Activation Induced Cytidine Deaminase (AID): UDG Counterscreen signal (AID 1347427); note: potency is the fitted concentration of half-maximal effect; for activity, negative = inhibition: 0% is about no effect
Conditions: biochemical UDG counterscreen, fluorescence signal; series mostly up to 115 µM; activity, negative = inhibition: at the top concentration
In short: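 Fluorescence at 560 nm excitation, 665 nm emission reports UDG signal after 250 mM NaOH (2x) addition and 30 min. Enzymes (AID 1 uM, UDG 2 U/mL, at 4/3x) preincubated 10 min with compound, then 4 h with 4x 250 nM DJC20/DJC23 substrate at room temperature.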

SMILES	activity, negative = inhibition [%]	Potency
COc1cc(/C=C(\C#N)C(=O)c2ccc(O)c(O)c2)cc(I)c1O	4.57	
NC(=Nc1ccccc1)NC(=O)c1nc(Cl)c(N)nc1N	12	
COc1cc([C@@H]2c3cc4c(cc3[C@H](O)C3COC(=O)[C@@H]32)OCO4)cc(OC)c1OC (stereo partly drawn)	12.3	
CC(=O)NNC(=O)N1Cc2ccccc2Oc2ccc(Cl)cc21	3.45	
O=C(O)C1=CC(=C(c2ccc(O)c(C(=O)O)c2)c2ccc(O)c(C(=O)O)c2)C=CC1=O		89.1 µM (active)
OCC1NCC(O)C(O)C1O (stereo not drawn)	12.3	
CC1C(=O)N(C)C(=O)c2nc[nH]c21 (stereo not drawn)	8.74	
CN(C)CCC(c1ccc(Br)cc1)c1ccccn1 (stereo not drawn)	3.83	
CC(=O)SC1CC2=CC(=O)CC[C@]2(C)C2CC[C@@]3(C)C(CC[C@@]34CCC(=O)O4)C12 (stereo partly drawn)	9.45	
C=C1C(=O)O[C@@H]2[C@H]3O[C@]3(C)CCC=C(C)CC[C@@H]12	5.61	
C[C@@]1(C2CCCC2)Cc2cc(OCC(=O)O)c(Cl)c(Cl)c2C1=O	8.91	
COC(=O)C1=C(C)NC(C)=C([N+](=O)[O-])C1c1ccccc1C(F)(F)F (stereo not drawn)	13.1	
CC[C@@H]1Cc2cc(O)ccc2C2=C1c1ccc(O)cc1C[C@H]2CC	8.32	
COc1cc(/C=C(\C#N)C(=O)Nc2nnc(C(F)(F)F)s2)ccc1OCc1ccc(C(F)(F)F)cc1C(F)(F)F	-14.4	
Nc1ncnc2c1ncn2C1CCCC1	13.9	
O=S(=O)(c1cccc2c(Cl)cccc12)N1CCCNCC1	18.8	
O=C1C2C=CC=CC2=NC(=S)N1CCN1CCC(=C(c2ccc(F)cc2)c2ccc(F)cc2)CC1 (stereo not drawn)	1.85	

SMILES	activity, negative = inhibition [%]	Potency
OC[C@H]1O[C@@H](n2cnc3cncnc32)[C@H](O)[C@@H]1O	11.9	
O=c1cc(-c2ccccc2F)[nH]c2cc3c(cc12)OCO3	7.89	
O=C(O)Cc1ccc(O)c(O)c1	5.04	
Oc1cc2c(cc1O)C(c1ccccc1)CNCC2 (stereo not drawn)	8.74	
COC(=O)C(C)(N)Cc1ccc(O)cc1 (stereo not drawn)	6.84	
CC#CCOC(=O)c1c(C)nc2sc3c(c2c1N)CCC(O)C3 (stereo not drawn)	-3.78	
CCCCCCC/C=C\CCCCCCCCC(=O)O	-1.17	
C=CC[C@H](N)C(=O)O	5.05	
O=C1Nc2ccc(I)cc2/C1=C/c1cc(Br)c(O)c(Br)c1	11.8	
CN(C)CCCc1cc(C(=O)Nc2ccc(-c3ccncc3)cc2)ccc1O	5.25	
COc1ccc(C(=O)NCc2cccnc2)cc1C(=O)NCc1cccnc1	5.58	
O=c1cc(-c2ccccc2)[nH]c2nc(Cl)ccc12	11.5	
N#Cc1cc([N+](=O)[O-])c2sc(C(N)=O)[n+]([O-])c2c1	10.8	
CCCCOC(=O)NS(=O)(=O)c1sc(CC(C)C)cc1-c1ccc(Cn2c(CC)nc3c(C)cc(C)nc32)cc1	5.62	
N[C@@H](CS(=O)O)C(=O)O	13.1	
O=C(N[C@@H](Cc1ccccc1)C(=O)CCl)OCc1ccccc1	1.54	
